A selection: hits, their analogues and other compounds. The true share with any hit is near 3.5%.
eIF4E-4G inh: eIF4E/eIF4G interaction inhibition in translation initiation; 0.37% of 220,000 active; TR-FRET eIF4E-eIF4GI(517-606) binding, 2 h; AID 782; inhibition, % at 21.7 µM;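 active means inhibition above about 30%, limit read from the data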;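 further: 0% = full FRET control wells and 100% = background wells lacking eIF4GI fragment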
14-3-3 Bad PPI: disrupts binding of bovine 14-3-3 zeta to phospho-Bad peptide; TR-FRET 14-3-3zeta/Dy647-pBad peptide displacement, 1 h; inhibition, % at 21.7 µM; P63103; 0.71% of 220,000 active; AID 781;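 active means inhibition above about 70%, limit read from the data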;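 further: 0% = full 14-3-3 plus peptide FRET controls and 100% = background without 14-3-3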
Target sequence (P63103 whole entry, looked up): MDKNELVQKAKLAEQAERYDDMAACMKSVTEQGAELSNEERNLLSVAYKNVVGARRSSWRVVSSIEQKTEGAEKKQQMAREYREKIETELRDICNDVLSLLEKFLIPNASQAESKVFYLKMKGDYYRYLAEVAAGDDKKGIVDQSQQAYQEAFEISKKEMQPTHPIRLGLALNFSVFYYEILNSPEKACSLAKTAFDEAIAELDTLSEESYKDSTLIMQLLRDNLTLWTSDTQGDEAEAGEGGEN
Mcl1-Noxa inh: Mcl-1/Noxa interaction inhibition; 1.5% of 220,000 active; TR-FRET Mcl-1/Noxa peptide binding, 2 h; inhibition, % at 21.7 µM; AID 1022; Q07820;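 active means compounds that cut the protein-peptide binding signal by more than 50% relative to plate controls in a single-dose test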;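 further: His-tagged Mcl-1 with rhodamine Noxa BH3 peptide and terbium anti-His antibody; 0% = Mcl-1 plus Noxa peptide wells and 100% = peptide-only wells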
Target sequence (Q07820 whole entry, looked up): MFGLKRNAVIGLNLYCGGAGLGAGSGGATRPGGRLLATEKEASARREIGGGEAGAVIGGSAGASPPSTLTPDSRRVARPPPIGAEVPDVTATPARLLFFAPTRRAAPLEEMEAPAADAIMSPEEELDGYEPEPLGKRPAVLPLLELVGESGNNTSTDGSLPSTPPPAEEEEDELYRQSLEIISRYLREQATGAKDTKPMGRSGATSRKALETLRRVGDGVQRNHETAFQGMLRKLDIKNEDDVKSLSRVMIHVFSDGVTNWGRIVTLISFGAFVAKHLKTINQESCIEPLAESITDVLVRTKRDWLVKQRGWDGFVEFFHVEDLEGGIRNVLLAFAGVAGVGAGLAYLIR
Mcl-1 Bim block: disrupts Bim peptide binding to human Mcl-1; Q07820; 0.1% of 190,000 active; AID 1009; inhibition, % at 10 µM; Bead-based flow cytometry, Bim peptide-Mcl-1 binding; in the data active means inhibition above about 40%;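 further: 0% = no compound tracer wells and 100% = peptide blocker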
Hck-Nef inh: human Hck-Nef kinase inhibition | P08631 | Recombinant Hck-YEEI plus Nef, Z-Lyte FRET kinase assay | inhibition, % at 20 µM | 0.68% of 220,000 active;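 active means Hck-Nef kinase inhibition above about 50%, limit read from the data; inactive means inhibition below that limit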;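 further: 0% = DMSO with Hck plus Nef and 100% = Hck alone without Nef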
Mcl1 Bid PPI: disrupts binding of human Mcl-1 to Bid peptide; inhibition, % at 21.7 µM; Q07820; TR-FRET Mcl-1/Bid-Dy647 peptide binding, 1536-well; 0.97% of 220,000 active;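 active means compounds that cut the binding signal by more than half at the single screening dose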;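 further: His-tagged Mcl-1 with europium anti-His antibody binding Bid BH3 peptide; 0% = Mcl-1 plus peptide wells and 100% = peptide-only wells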
Numbers without * were called inactive; · = no result given; [ ] = remark or other dose.

SMILES	eIF4E-4G inh	14-3-3 Bad PPI	Mcl1-Noxa inh	Mcl-1 Bim block	Hck-Nef inh	Mcl1 Bid PPI
COC(=O)c1cc(N=Nc2sc(N)nc2C)cc(C(=O)OC)c1	2	14	53*	·	18	-5
COc1cc(OC)nc(NC(=S)NC(=O)c2ccccc2)n1	-3	-1	18	-3	2	5
Cc1csc(C(C)N(C)C(=O)CCc2nnc(CCc3ccccc3)o2)n1 (stereo unspecified)	0	-7	-4	-1	20	-13
O=C1CC(c2ccc(O)cc2)Oc2cc(O)cc(O)c21 (stereo unspecified)	-1	-2	10	0	3	33
O=c1c2c(nc3cc(-c4ccccc4)[nH]n13)CCS2	2	-22	61*	0	1	-82
CC1CN(C(=O)c2ccc(C(=O)c3ccccc3)cc2)CC(C)O1 (stereo unspecified)	7	-14	7	-1	1	2
O=C1C=C(c2ccc(Cl)cc2)OC2(CCCC2)O1	10	72*	-6	-2	0	-4
NC(=O)CSc1nnc(-c2cccc(S(=O)(=O)N3CCCCC3)c2)o1	3	84*	16	·	15	-30
N#C/C(=C\c1ccc(-c2ccccc2[N+](=O)[O-])o1)C(=O)N1CCOCC1	-4	-10	14	0	21	-8
CC1(c2nnc(-c3ccccc3)o2)CC(c2ccncc2)=NO1 (stereo unspecified)	97*	53	-2	·	24	-37
O=C(O)[C@H](Cc1ccccc1)NC(=O)C(c1ccccc1)(c1ccccc1)c1ccccc1	-1	88*	-5	-1	9	-16
O=C(c1cnn(C(=O)c2cccc(S(=O)(=O)N3CCOCC3)c2)c1)c1cc(Cl)cc(Cl)c1O	1	-5	18	·	4	-32
CCN(CC)C(=O)CSc1nc(N)c(C(=O)Nc2ccc(OC)cc2)s1	0	11	3	-1	-6	-71
COc1cc(C(=O)N/N=C\c2ccccc2)c([N+](=O)[O-])c(OC)c1OC	0	-11	5	0	1	95*
CC(=O)c1sc(N/N=C\c2cccc(Br)c2)nc1C	-13	-9	51*	-5	6	-39
O=C(NC1CCC(O)CC1)c1ccc(-c2ccc([N+](=O)[O-])cc2)o1 (stereo unspecified)	14	20	71*	·	25	25
CCOc1ccc(-n2c(SCC(=O)Nc3ccc(Br)cc3)nc3n[nH]c(C)c3c2=N)cc1	11	40	51*	-1	24	58*
COc1cc(/C=C2\CC/C(=C\c3cc(OC)c(OC)c(OC)c3)C2=O)cc(OC)c1OC	-4	17	26	-1	4	-2
O=C(Nc1nc(=S)ss1)c1ccc(Cl)cc1Cl	10	80*	28	-1	4	23
CCOc1ccc(C(=O)Nc2cccc(-c3nc4cccnc4o3)c2)cc1Cl	-26	44	-4	0	3	51*
CCOc1ccc(/C=c2\sc3nc(-c4ccco4)nn3c2=O)cc1OCC	-19	-7	27	12	3	-1
CCCCc1cc(=O)oc2cc(OCC(=O)N(CC)CC)c(Cl)cc12	2	11	2	-3	3	2
Cc1ccc(C(=O)Nc2ccc(N3CCCC3)cc2)cc1	9	-8	78*	-1	11	-35
Nc1cccc(C(=O)OCC(=O)Nc2cccc3c2C(=O)c2ccccc2C3=O)c1	8	57	64*	-2	5	77*
O=C(O)c1cccc(N2C(=O)/C(=C/c3ccc([N+](=O)[O-])cc3)C=C2c2ccccc2)c1	4	22	53*	-5	23	-3
SMILES	eIF4E-4G inh	14-3-3 Bad PPI	Mcl1-Noxa inh	Mcl-1 Bim block	Hck-Nef inh	Mcl1 Bid PPI
COc1ccc(-c2cc3cc(OC)c(OC)cc3c(C)n2)cc1	-2	0	30	·	5	0
C=CCNCCOCCOc1ccc(C)cc1[N+](=O)[O-]	2	75*	14	-2	1	27
COc1ccc(OC)c(NC(=S)N(CCc2c(C)[nH]c3ccc(C)cc23)Cc2cccs2)c1	-1	-9	13	0	-7	85*
COc1ccc(-c2ccc(/C=C3/C(=N)N4C=CSC4=NC3=O)o2)c([N+](=O)[O-])c1	10	73*[fluorescence artefact?]	83*	0	30	75*
O=[N+]([O-])c1cc(CN2CCOCC2)c2cccnc2c1O	33*	17	94*	-1	26	-16
CCOc1ccc(C(=O)Nc2cc(NC(=O)c3ccc(OCC)c(Cl)c3)cc(C(=O)O)c2)cc1Cl	12	26	84*	-2	34	5
COC(=O)C1=C(C)Nc2c(c(=O)n(C)c(=O)n2C)C1c1ccc(Cl)cc1 (stereo unspecified)	20	3	-2	-1	9	-45
Nc1nc(NC(=O)c2cccs2)nn1-c1ccccc1	5	82*	1	0	-14	18
CC[C@@H]1CC=C[C@H]2[C@H]1C(=O)N(Cc1ccccc1)[C@H]2c1cc(C)ccc1F	-6	5	-7	·	18	-3
CCCCc1cc(=O)oc2cc(C)c(CN3CCCC3)c(O)c12	-5	-6	47	-4	1	-24
CCO[C@H]1OC(C(=O)NCc2ccccc2)=C[C@@H](c2ccccc2)[C@@H]1CCCO	-1	0	-18	1	5	6
COCCn1c(N)c(N(Cc2ccccc2)C(=O)C2CCCC2)c(=O)[nH]c1=O	0	-5	8	0	22	0
O=[N+]([O-])c1cn(Cc2ccc(Cl)cc2)cn1	2	16	0	0	1	-15
COCCOC(=O)c1[nH]c2c(c1C)C(=O)CC(c1ccco1)C2 (stereo unspecified)	8	13	52*	-2	5	-2
CCn1cc(/C=C/C(=O)Nc2ccn(Cc3c(F)c(F)cc(F)c3F)n2)cn1	0	12	54*	-8	5	7
COC(=O)c1c(NC(=O)CC2SC(N)=NC2=O)sc2c1CCC(C(C)(C)C)C2 (stereo unspecified)	17	-7	-4	-5	4	-27
COc1ccc(-c2n[nH]c(=S)n2-c2ccc3c(c2)OCCO3)cc1	-2	-4	45	-3	2	-52
COC(=O)Cc1c(C)c2ccc(O)c(CN3CCCC(C)C3)c2oc1=O (stereo unspecified)	·	·	-4	-3	75*	-61
O=C1c2ccccc2C(=O)N1/N=C/c1ccc(Oc2ccc([N+](=O)[O-])cn2)cc1	0	7	8	-1	5	-2
CCN(CC)c1ccc(C(=O)OCC(=O)Nc2cccc(S(=O)(=O)NC3=NCCCCC3)c2)cc1	0	6	10	-1	-3	15
CC(=O)SC(C[N+](=O)[O-])c1cn(C(C)=O)c2ccccc12 (stereo unspecified)	4	-12	59*	-6	4	15
CC1=NN(c2ccccc2)C(=O)/C1=C\c1c(C)[nH]n(-c2ccccc2)c1=O	6	11	15	-4	9	-3
Cc1ccc(C2=Nc3cccnc3C(c3ccccc3)=NN2)cc1	3	-11	-9	2	23	-7
Cc1cccc(NC(=O)COC(=O)c2cccc3c2C(=O)c2ccccc2C3=O)c1C	0	1	5	1	1	-8
CCc1nc(NCc2ccco2)c2oc3ccccc3c2n1	-8	81*	18	0	1	11
